Experiment [1] is described as follows: E. coli DRC41 culture turbidity changes, primary screen, E. coli filamentation inducer project, strain DRC41, OD650, 48 h (AID 1152).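 Further: E. coli MC1000 strain DRC41 lacking acrAB efflux pump and sulA.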 The note with it: E. coli DRC41 (acrAB sulA), higher = more signal, called active from +8 up or from −8 down.
Experiment [2] in a line: small-molecule binders of probe aLefty1, primary screen, biochemical, small-molecule microarray, 635/667 nm fluorescence (AID 1153).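 Further: score merges spot fluorescence with signal-to-noise ratio from the scanned slide images.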 The note with it: higher = more signal.
The nature of experiment [3]: PSAC antagonists in infected red cells, primary screen, cell-based, P. falciparum Indochina, OD700, 1 h (AID 1154). The note with it: P. falciparum Indochina infected RBC osmotic lysis, higher = more signal, called active from +8 up or from −8 down.
Experiment [4] in a line: PSAC antagonists in infected red cells, primary screen, cell-based, P. falciparum Indochina, OD700, 2 h (AID 1155).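 Further: lysis reports solute entry through the parasite surface anion channel PSAC; channel blockers reduce lysis of infected cells.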 The note with it: P. falciparum Indochina infected erythrocytes, osmotic lysis OD700; higher = more signal, called active from +8 up or from −8 down.
Experiment [5] can be described thus: osmotic lysis modulators in infected erythrocytes, primary screen, PSAC antagonist project, cell-based, P. falciparum Indochina, OD700, 3 h (AID 1156). The note with it: higher = more signal, called active from +8 up or from −8 down.
A short description of experiment [6]: PSAC antagonists in infected red cells, primary screen, cell-based, P. falciparum Indochina, OD700, 18 h (AID 1157). The note with it: P. falciparum Indochina infected erythrocytes, osmotic lysis OD700, 18 h; higher = more signal, called active from +8 up or from −8 down.
Experiment [7] in a line: modulators of S6 phosphorylation in cells, primary screen, cell-based, A549, cytoblot, luminescence, serum-stimulated (AID 1158).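 Further: serum-stimulated A549 lung adenocarcinoma cells; signal is phosphorylated S6 detected by cytoblot immunostaining with HRP secondary.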 The note with it: A549 phospho-S6 cytoblot, 5 h, higher = more signal.
The target in experiment [8] is NADPH oxidase 2 (Homo sapiens) (UniProt P04839). In words: NOX2-dependent H2O2 signal modulators, primary screen, NOX inhibitor project, cell-based, HEK293-NOX2, PMA-stimulated, Amplex Red fluorescence (AID 1159). Further: test concentration not given here. The note with it: 45 min, higher = more signal, called active from +8 up or from −8 down.
Chain of NADPH oxidase 2 (Homo sapiens) (P04839 whole entry, looked up): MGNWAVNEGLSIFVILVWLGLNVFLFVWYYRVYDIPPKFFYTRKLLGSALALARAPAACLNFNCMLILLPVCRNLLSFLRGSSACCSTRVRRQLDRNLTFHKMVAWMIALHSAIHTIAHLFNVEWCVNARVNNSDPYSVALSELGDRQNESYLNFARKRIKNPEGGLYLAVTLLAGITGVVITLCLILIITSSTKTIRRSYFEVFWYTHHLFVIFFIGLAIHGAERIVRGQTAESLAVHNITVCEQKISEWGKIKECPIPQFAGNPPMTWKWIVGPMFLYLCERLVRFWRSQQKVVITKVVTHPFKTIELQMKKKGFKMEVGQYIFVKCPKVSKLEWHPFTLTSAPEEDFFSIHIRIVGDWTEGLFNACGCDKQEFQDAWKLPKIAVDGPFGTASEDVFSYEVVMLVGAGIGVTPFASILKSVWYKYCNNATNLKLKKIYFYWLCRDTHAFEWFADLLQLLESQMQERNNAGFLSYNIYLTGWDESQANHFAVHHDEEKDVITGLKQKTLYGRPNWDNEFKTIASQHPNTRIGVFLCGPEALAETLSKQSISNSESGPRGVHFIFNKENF
The target of experiment [9] is NADPH oxidase 4 (Homo sapiens) (UniProt Q9NPH5). In words: NOX4-dependent H2O2 signal modulators, primary screen, NOX inhibitor project, cell-based, HEK293-NOX4, tetracycline-induced, Amplex Red fluorescence (AID 1160). The note with it: 45 min, higher = more signal, called active from +8 up or from −8 down.
Chain of NADPH oxidase 4 (Homo sapiens) (Q9NPH5 whole entry, looked up): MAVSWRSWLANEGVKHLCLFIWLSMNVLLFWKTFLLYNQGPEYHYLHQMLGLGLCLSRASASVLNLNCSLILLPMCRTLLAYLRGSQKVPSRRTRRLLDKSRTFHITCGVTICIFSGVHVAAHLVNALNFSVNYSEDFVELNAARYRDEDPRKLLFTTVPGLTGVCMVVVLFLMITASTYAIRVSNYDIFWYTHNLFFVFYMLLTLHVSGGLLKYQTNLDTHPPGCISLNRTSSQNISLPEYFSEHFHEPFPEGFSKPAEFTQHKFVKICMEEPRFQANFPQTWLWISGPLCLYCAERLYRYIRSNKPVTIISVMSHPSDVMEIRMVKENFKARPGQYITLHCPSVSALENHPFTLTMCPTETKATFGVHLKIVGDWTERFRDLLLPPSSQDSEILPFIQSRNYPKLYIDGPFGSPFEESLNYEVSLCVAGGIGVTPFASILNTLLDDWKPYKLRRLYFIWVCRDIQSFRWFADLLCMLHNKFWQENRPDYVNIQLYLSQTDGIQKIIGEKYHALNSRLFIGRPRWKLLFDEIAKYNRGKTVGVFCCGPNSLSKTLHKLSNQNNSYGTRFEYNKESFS
Experiment [10] has as its target NADPH oxidase 5 (Homo sapiens) (UniProt Q96PH1). The experiment can be described thus: NOX5-dependent H2O2 signal modulators, primary screen, NOX inhibitor project, cell-based, HEK293-NOX5, Amplex Red fluorescence (AID 1161). The note with it: HEK293-NOX5, ionomycin, 45 min, higher = more signal.

These results are taken from PubChem BioAssay.

Structures are written as SMILES. Active and inactive are the calls of the source.

Chain of NADPH oxidase 5 (Homo sapiens) (Q96PH1 whole entry, looked up): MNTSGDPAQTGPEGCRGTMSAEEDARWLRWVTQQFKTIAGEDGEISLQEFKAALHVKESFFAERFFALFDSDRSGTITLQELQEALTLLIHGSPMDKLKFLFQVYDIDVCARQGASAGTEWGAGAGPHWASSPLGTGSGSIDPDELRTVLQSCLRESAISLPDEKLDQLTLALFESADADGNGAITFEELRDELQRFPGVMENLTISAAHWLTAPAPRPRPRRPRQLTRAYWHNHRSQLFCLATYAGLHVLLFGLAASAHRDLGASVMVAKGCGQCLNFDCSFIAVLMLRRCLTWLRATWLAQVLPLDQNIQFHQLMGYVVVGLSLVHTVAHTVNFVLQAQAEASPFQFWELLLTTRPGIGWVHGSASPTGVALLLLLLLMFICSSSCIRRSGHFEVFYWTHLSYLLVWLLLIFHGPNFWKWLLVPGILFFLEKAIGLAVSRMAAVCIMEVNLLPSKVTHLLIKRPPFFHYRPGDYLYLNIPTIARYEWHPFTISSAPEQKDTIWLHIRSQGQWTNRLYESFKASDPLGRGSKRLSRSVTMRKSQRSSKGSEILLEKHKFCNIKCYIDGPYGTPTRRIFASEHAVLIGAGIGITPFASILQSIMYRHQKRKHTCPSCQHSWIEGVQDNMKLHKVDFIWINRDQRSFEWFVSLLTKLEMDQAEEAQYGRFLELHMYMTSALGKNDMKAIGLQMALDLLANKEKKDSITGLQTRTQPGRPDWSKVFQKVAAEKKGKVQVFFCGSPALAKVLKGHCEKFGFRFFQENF

`CC1CC/C=C\[C@H]2OC34C=CCN(Cn5nnc6ccccc65)C(=O)[C@H]3N(CCCCCO)C(=O)[C@@H]4C2C(=O)O1` (stereo not given in full): the z-score was 0.996 (inactive) in [1]; 0.586 (inactive) in [3]; 0.253 (inactive) in experiment [4]; 0.193 (inactive) in [5]; 0.626 (inactive) in [6]; 0.0478 in experiment [7]. Also, the values for the z-score in experiment [8], in [9] and in experiment [10] were 0.664 (inactive), 0.341 (inactive) and 1.68, respectively. The composite z-score in [2] is -0.624.

With `CCN(CC)c1ccc(N2CC=CC34O[C@@H]5/C=C\CCC(C)OC(=O)C5[C@H]3C(=O)N(CCCCCO)[C@@H]4C2=O)cc1` (stereo not given in full), the z-score in experiment [1] was -0.0949 (inactive); in experiment [3] it was -0.062 (inactive); in experiment [4], -0.928 (inactive); in [5], -0.356 (inactive); in [6], -0.427 (inactive); in experiment [7], 0.414. The values for the z-score in [8], in experiment [9] and in experiment [10] were -0.0453 (inactive), -0.419 (inactive) and 0.779, respectively. Further, the composite z-score in [2] is -0.147.

In the case of `COc1ccc([Si](C)(C)[C@H]2[C@H](CCO)O[C@@]3(C(=O)N(Cc4ccccc4)c4ccc(N5CCCCC5=O)cc43)[C@@H]2C)cc1`, the z-score in [1] is 0.663 (inactive); in experiment [3], 6.61 (inactive); in [4], 2.24 (inactive); in experiment [5], 1.45 (inactive); in experiment [6], 1.72 (inactive); in [7], 0.204. Also, the values for the z-score in [8], in experiment [9] and in experiment [10] were -1.16 (inactive), 0.636 (inactive) and 1.81, respectively. The compound also yielded a composite z-score in experiment [2] of 0.0844.

For the compound `[N-]=[N+]=NCc1ccccc1[C@@H]1OC(c2ccc(OCCCO)cc2)=N[C@]1(CCS(=O)(=O)c1ccccc1)C(N)=O`, the z-score is 1.06 (inactive) in experiment [1]; 26.4 (active) in experiment [3]; 14.7 (active) in experiment [4]; 0.618 (inactive) in experiment [5]; 1.75 (inactive) in [6]; -0.353 in experiment [7]. Also, the results for the z-score in experiment [8], in experiment [9] and in experiment [10] were -0.282 (inactive), 1.13 (inactive) and 2.23, respectively. The compound further yielded a composite z-score in [2] of 0.428.

As to `CC(=O)Nc1cc(Br)ccc1C(=O)NCc1ccccc1`, the z-score in [1] is -0.813 (inactive); in experiment [3], 3.88 (inactive); in experiment [4], 0.423 (inactive); in experiment [5], 0.0319 (inactive); in experiment [6], 0.229 (inactive); in experiment [7] it was -0.283. Moreover, the z-score was -0.714 (inactive) in experiment [8], -0.427 (inactive) in experiment [9] and -0.393 in experiment [10]. Moreover, the composite z-score in [2] was -0.0929.

Regarding `CC(C)(C)OC(=O)CC[C@]1(C(=O)NCCN2CCOCC2)COC(c2ccc(OCCCO)cc2)=N1`, the z-score in experiment [1] was 1.04 (inactive); in experiment [3], 18.7 (active); in [4] it was 2.01 (inactive); in experiment [5], 0.0229 (inactive); in experiment [6] it was 0.791 (inactive); in experiment [7], -0.395. Besides, the z-score is -2.08 (inactive) in experiment [8], 0.08 (inactive) in experiment [9] and -0.137 in experiment [10]. Besides, the composite z-score in experiment [2] amounted to 0.319.

In the case of `NC(=O)NCC#Cc1ccc2c(c1)[C@]1(C(=O)N2)[C@H](C(=O)O)[C@H]2C(=O)O[C@H](c3ccccc3)[C@H](c3ccccc3)N2[C@@H]1c1ccc(O)cc1`, the z-score in experiment [1] was -1.29 (inactive); in [3], 0.141 (inactive); in [4], 0.0468 (inactive); in experiment [5], -0.357 (inactive); in experiment [6], 0.27 (inactive); in experiment [7], -0.603. For the same compound, the figures for the z-score in experiment [8], in experiment [9] and in experiment [10] were 1.17 (inactive), -0.399 (inactive) and -0.349, respectively. Moreover, the composite z-score in experiment [2] was 0.642.

Regarding `COCCCNC(=O)[C@@H]1c2ccccc2C(=O)N(Cc2ccccc2)[C@H]1c1ccc(CO)cc1`, the z-score was -0.134 (inactive) in experiment [1]; 0.481 (inactive) in experiment [3]; -0.307 (inactive) in [4]; 0.239 (inactive) in [5]; 0.129 (inactive) in experiment [6]; -0.0034 in [7]. The z-score is -0.694 (inactive) in experiment [8], 0.572 (inactive) in [9] and -2.19 in experiment [10]. The compound further gave a composite z-score in [2] of 0.603.

On to `COCCOC(=O)N1C(=O)[C@@]2(c3ccccc31)[C@H](c1ccc(OCCO)cc1)N1[C@H](c3ccccc3)[C@H](c3ccccc3)OC(=O)[C@H]1[C@@H]2C(=O)N1CCc2cc(OC)c(OC)cc2C1`, for which the z-score in experiment [1] is 0.341 (inactive); in experiment [3], 12.7 (active); in experiment [4], 3.86 (inactive); in [5], 1.99 (inactive); in experiment [6] it was 2.18 (inactive); in experiment [7], 0.828. The z-score in experiment [8] was 1.16 (inactive); in experiment [9], 1.52 (inactive); in [10] it was -0.259. Further, in experiment [2], the composite z-score was found to be 0.358.

Turning to `CC(C)C(=C=CC[C@H](O)c1ccc(CO)o1)CCO`, the z-score in [1] was -0.543 (inactive); in experiment [3], 1.77 (inactive); in experiment [4], 0.408 (inactive); in experiment [5], 0.186 (inactive); in [6] it was -0.012 (inactive); in [7] it was -0.516. Further, the figures for the z-score in experiment [8], in experiment [9] and in experiment [10] were 0.228 (inactive), -0.345 (inactive) and -0.21, respectively. In addition, the composite z-score in [2] came out at 0.0494.

Regarding `[N-]=[N+]=Nc1ccccc1C[C@]1(C(=O)NCc2ccccc2)N=C(c2ccc(OCCCO)cc2)O[C@H]1c1ccccc1N=[N+]=[N-]`, the z-score in [1] was -0.107 (inactive); in experiment [3], 28.1 (active); in experiment [4], 28.7 (active); in experiment [5] it was 2.76 (inactive); in experiment [6] it was 5.76 (inactive); in [7] it was 0.096. Further, the z-score was -1.87 (inactive) in experiment [8], 0.483 (inactive) in [9] and -0.32 in experiment [10]. The compound further had a composite z-score in experiment [2] of -0.353.
